High-throughput results (PubChem)
Sampled rows, rich in hits. Any-hit rate of the full collection: about 19%.
DT40 TDP1 CPT: qHTS for Inhibitors of human tyrosyl-DNA phosphodiesterase 1 (TDP1): qHTS in cells in presence of CPT | chicken DT40 Tdp1-/-;hTDP1 cells + 20 nM CPT, ATP luminescence, 48 h | Potency, µM (highest dose often 46.2 µM), for inactives: top-dose activity change, negative = growth inhibition, usual class: inhibitors | 420,000 compounds, 12% hits | AID 686979, 2013; further: potency means the concentration at half of the fitted maximal effect; on the % scale 0 is the no-effect control and ±100 the full control effect; nearly all actives have a fitted effect of over 55% in size
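Cell growth measured by CellTiter-Glo luminescence after a minimum 48 h, 37 C compound exposure with 20 nM CPT in Tdp1-knockout DT40 cells stably expressing hTDP1, seeded 400/well; qHTS titration format.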
TDP1 cell noCPT: qHTS for Inhibitors of human tyrosyl-DNA phosphodiesterase 1 (TDP1): qHTS in cells in absence of CPT. 420,000 compounds, 15% hits. DT40 Tdp1-/- hTDP1 cells, no CPT, ATP luminescence, 48 h. AID 686978, 2013. Potency, µM (series often up to 46.2 µM), inactives show at the top dose activity change, negative = growth inhibition, hits mostly inhibitors; further: potency means the concentration at half of the fitted maximal effect; on the % scale 0 is the no-effect control and ±100 the full control effect; nearly all actives have a fitted effect of over 55% in size
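Growth kinetics read by CellTiter-Glo luminescence after ≥48 hr at 37 °C. Cells: DT40 Tdp1-/- stably carrying human TDP1, 400 per well, compound exposure in the absence of CPT (DMSO vehicle).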
SW480 rereplic: A quantitative high throughput screen for small molecules that induce DNA re-replication in SW480 colon adenocarcinoma cells; 340,000 compounds, 1.8% hits; SW480 DNA re-replication, Hoechst DNA content imaging, 48 h; AID 624297, 2012; Potency, µM (highest dose often 46.1 µM), inactives show top-dose re-replication activation, hits mostly activators; further: potency means the concentration at half of the fitted maximal effect; % of control where 0% means no effect; nearly all actives have a fitted effect of over 55% in size
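Quantitative HTS format with DMSO vehicle controls; 48 hr drug incubation at 37 C, then 40 min Hoechst staining and scanning imager measurement at 405 nm excitation.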
IL-1B inflam inh: qHTS for Inhibitors of Inflammasome Signaling: IL-1-beta AlphaLISA Primary Screen. AID 743279, 2014. activity change, % at 57.5 µM. THP-1 LPS/ATP IL-1B secretion, AlphaLISA, 16 h; hits give low values. 360,000 compounds, 4.7% hits; in the data active means activity change below about -50%; inconclusive means mostly about -30% to -49%; further: on the % scale 0 is the no-effect control and ±100 the full control effect
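Secreted IL-1B measured by AlphaLISA bead assay after 16 h compound exposure of THP-1 cells; compounds (final up to 57.5 uM) added 1 h before LPS (250 ng/mL) and ATP (1.25 mM) stimulation; lower signal means less secretion.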
BCR signal inh: qHTS Assay to Find Inhibitors of Chronic Active B-Cell Receptor Signaling | AID 493014, 2011 | ABC-DLBCL IkBa-CBG/CBR reporter, luminescence ratio, 4 h | 340,000 compounds, 0.05% hits | Potency, µM (series often up to 46.1 µM), for inactives: at the top dose activity change, negative = inhibition, actives largely listed as inhibitors; active means well fitted inhibition curve with a large enough effect in the signal ratio, with a control signal flat, not every such curve was filed as active; inconclusive means small, poorly fitted or top-dose-only effect, or effect the other way, or a change in a side signal; the % refers to the signal ratio;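 further: potency means the concentration at half of the fitted maximal effect; plate controls were basal doxycycline-induced cells for no effect and cells given 10 µM MG132 for full effect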
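TMD8 ABC-DLBCL cells carrying doxycycline-inducible green luciferase fused to IkappaBalpha plus unfused red luciferase were exposed to compounds (up to 46 uM) for 4 hrs at 37C. Activity came from the overlap-corrected green/red luminescence ratio.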
MCF10A rerep: A quantitative high throughput screen for small molecules that induce DNA re-replication in MCF 10a normal breast cells; MCF 10A DNA re-replication, Hoechst nuclear intensity, 48 h; Potency, µM (titrated, usually from 46.1 µM), for the others: at the top dose activity, positive = re-replication, hits mostly activators; 350,000 compounds, 2.9% hits; AID 624296, 2012; further: potency means the concentration at half of the fitted maximal effect; % of control where 0% means no effect; nearly all actives have a fitted effect of over 50% in size
* marks the source's active call; other numbers are inactive results; [ ] = remark or other dose. Unless noted, the call rests on the fitted dose curve; in most records, active means well fitted curve in the direction sought with a large enough effect; inconclusive means small, poorly fitted or top-dose-only effect, or another doubt; inactive means no such curve, though single readings can be large; an effect the other way counts as inactive or inconclusive.

Cc1cc(Br)ccc1NC(=O)CN(C)C(=O)c1cccc(S(=O)(=O)N2CCN(C)CC2)c1 was read as DT40 TDP1 CPT -29%, TDP1 cell noCPT inconclusive, SW480 rereplic -14%, IL-1B inflam inh 21 and MCF10A rerep 14%.
`CC1CCN(S(=O)(=O)c2ccc3c(c2)c(=O)c(C(=O)N2CCN(c4cccc(Cl)c4)CC2)cn3C)CC1` gave DT40 TDP1 CPT inconclusive and TDP1 cell noCPT -20%.
For Cc1cccc(C)c1Nc1c(-c2cccs2)nc2ncccn12 the results were DT40 TDP1 CPT 21µM* and TDP1 cell noCPT inconclusive.
COc1cc2oc(=O)cc(-c3ccc(-c4ccc(C#N)cc4)cc3)c2c(OC)c1OC was read as DT40 TDP1 CPT 7.3µM*, TDP1 cell noCPT 8.2µM*, SW480 rereplic -56%, IL-1B inflam inh 56, BCR signal inh inconclusive and MCF10A rerep 23%.
`COc1cccc(CNC(=O)[C@@H]2CCCN2C(=O)[C@@H]2CCCN2C(=O)c2cccc(OC)c2)c1` gave DT40 TDP1 CPT inconclusive, TDP1 cell noCPT -23% and IL-1B inflam inh 0.
Cc1c(C(=O)OCc2ccccc2)[nH]c2c1C(=O)CC(c1ccc(Cl)cc1)C2 (stereo unspecified) was read as DT40 TDP1 CPT 18µM* and TDP1 cell noCPT 15µM*.
For Cc1ccc(-n2cc(-c3ccccc3)c3c(N4CCC(C)CC4)ncnc32)cc1Cl the results were DT40 TDP1 CPT 1%, TDP1 cell noCPT -12% and BCR signal inh 3%.
Screening COc1cc(C(=O)OCC(=O)NC2CCCCC2)cc2c1OCCO2 returned DT40 TDP1 CPT -8%, TDP1 cell noCPT -6%, SW480 rereplic -4%, IL-1B inflam inh 6, BCR signal inh 0% and MCF10A rerep 2%.
`COc1ccc(C)c2sc(N(Cc3cccnc3)C(=O)C3CCCCC3)nc12` gave DT40 TDP1 CPT 18µM*, TDP1 cell noCPT 15µM* and BCR signal inh inconclusive.
For CN(C(=O)c1ccc(NC(=O)Cc2cccc(NC(=O)C3CCN(C(=O)C4CCCC4)CC3)c2)cc1)C1CC1 the results were DT40 TDP1 CPT 2%, TDP1 cell noCPT inconclusive, SW480 rereplic inconclusive, IL-1B inflam inh -27 and MCF10A rerep inconclusive.
Screening CC(C)C(NC(=O)C1CCCCC1)C(=O)N1CCN(c2ccc(F)cc2)CC1 (stereo unspecified) returned DT40 TDP1 CPT 13µM*, TDP1 cell noCPT 16µM*, SW480 rereplic 21%, IL-1B inflam inh 23, BCR signal inh 0% and MCF10A rerep 327%[0.0737 µM].
Screening COCCn1c(C(C)C)nc2ccccc21 returned DT40 TDP1 CPT -3%, TDP1 cell noCPT 6%, SW480 rereplic 12%, IL-1B inflam inh 15, BCR signal inh -3% and MCF10A rerep 0%.
`CCN1CCN(c2ccc(NC(=O)CC3OC(=O)c4ccccc43)cc2C)CC1` (stereo unspecified) gave DT40 TDP1 CPT 5%, TDP1 cell noCPT -3% and IL-1B inflam inh 0.
`CSCCC(NC(=O)c1ccco1)C(=O)NCC1CCCO1` (stereo unspecified) gave DT40 TDP1 CPT 16%, TDP1 cell noCPT 3.3µM*, SW480 rereplic -25%, IL-1B inflam inh 1, BCR signal inh 3% and MCF10A rerep 0%.
Screening CS(=O)(=O)N1CCC2(CC1)CN(c1cccc(-c3ccccc3)c1)C2 returned DT40 TDP1 CPT inconclusive and TDP1 cell noCPT 18µM*.
CN(C)c1ccc(C(=O)N2CCN(c3cc(C(F)(F)F)nc4ccccc34)CC2)cc1 was read as DT40 TDP1 CPT inconclusive, TDP1 cell noCPT inconclusive, SW480 rereplic -5%, IL-1B inflam inh -55*, BCR signal inh -3% and MCF10A rerep 15%.
Screening O=S(=O)(c1ccccc1)N1CCN=C1SCc1c(F)cccc1Cl returned DT40 TDP1 CPT 13µM*, TDP1 cell noCPT inconclusive, SW480 rereplic 19%, IL-1B inflam inh 8, BCR signal inh inconclusive and MCF10A rerep 3%.
For O=C1c2ccccc2[C@@H]2CC(O)C(O)CCN12 (stereo partly specified) the results were DT40 TDP1 CPT -12%, TDP1 cell noCPT -8%, SW480 rereplic -16%[9.22 µM], IL-1B inflam inh 0, BCR signal inh 1% and MCF10A rerep -16%.
Screening O=C1c2ccccc2[C@@H]2C[C@@H](O)[C@H](Nc3cccc4ccccc34)CCN12 returned DT40 TDP1 CPT inconclusive, TDP1 cell noCPT 16µM*, SW480 rereplic 18µM*, IL-1B inflam inh -7, BCR signal inh -2% and MCF10A rerep inconclusive.
For CCOC(=O)C1=CCN(S(=O)(=O)c2cccc(Cl)c2)C1c1cccc(C)c1 (stereo unspecified) the results were DT40 TDP1 CPT inconclusive, TDP1 cell noCPT 18µM* and IL-1B inflam inh -20.
`Cc1noc(C)c1COc1ccccc1C(=O)Nc1ccc(C(N)=O)cc1` gave DT40 TDP1 CPT 24%, TDP1 cell noCPT 3%, SW480 rereplic -18%, IL-1B inflam inh -4, BCR signal inh 5% and MCF10A rerep 0%.
Screening Cc1ccc(NC(=O)c2ccc([N+](=O)[O-])o2)cc1C returned DT40 TDP1 CPT 26µM*, TDP1 cell noCPT 10µM*, SW480 rereplic inconclusive, IL-1B inflam inh -94*, BCR signal inh inconclusive and MCF10A rerep 9.2µM*.
`COc1ccc(CC(=O)NCc2ccc3c(c2)CCN3C(=O)c2ccccc2)cc1OC` gave DT40 TDP1 CPT 1%, TDP1 cell noCPT 2% and BCR signal inh -4%.
For c1ccc(N2CCN(c3ncnc4c3oc3ccccc34)CC2)cc1 the results were DT40 TDP1 CPT inconclusive, TDP1 cell noCPT inconclusive, SW480 rereplic -3%, IL-1B inflam inh -9, BCR signal inh 5% and MCF10A rerep 3%.
